Screening data as filed in PubChem BioAssay.
Most compounds without a hit are left out; they make up all but 12% or so of the library.
HP1b chromo inh: HP1-beta chromodomain-methylated histone interaction inhibition. Potency, µM (doses to about 114 µM), most hits filed as inhibitors. P83916. AID 540317. AlphaScreen HP1-beta / biotin-H3K9me3 peptide binding. 0.56% of 390,000 active; also: nearly all actives have a fitted effect of over 70% in size
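HP1-beta protein (50 nM final) preincubated 30 min at room temperature with biotinylated H3(1-18)K9me3 peptide (50 nM) in PBS pH 7.4, 0.01% Tween-20, then compound added for 30 min. AlphaScreen streptavidin donor/nickel chelate acceptor beads (10 ug/mL final), 30 min dark, luminescence read.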
JMJD2A Tudor: inhibitors of human JMJD2A Tudor domain; O75164; AlphaScreen JMJD2A-Tudor / H3K4me3 peptide binding; Potency, µM (series often up to 114 µM), usual class: inhibitors; 4.4% of 390,000 active; also: nearly all actives have a fitted effect of over 50% in size
Target sequence (O75164 whole entry, looked up, the tested form may be a part): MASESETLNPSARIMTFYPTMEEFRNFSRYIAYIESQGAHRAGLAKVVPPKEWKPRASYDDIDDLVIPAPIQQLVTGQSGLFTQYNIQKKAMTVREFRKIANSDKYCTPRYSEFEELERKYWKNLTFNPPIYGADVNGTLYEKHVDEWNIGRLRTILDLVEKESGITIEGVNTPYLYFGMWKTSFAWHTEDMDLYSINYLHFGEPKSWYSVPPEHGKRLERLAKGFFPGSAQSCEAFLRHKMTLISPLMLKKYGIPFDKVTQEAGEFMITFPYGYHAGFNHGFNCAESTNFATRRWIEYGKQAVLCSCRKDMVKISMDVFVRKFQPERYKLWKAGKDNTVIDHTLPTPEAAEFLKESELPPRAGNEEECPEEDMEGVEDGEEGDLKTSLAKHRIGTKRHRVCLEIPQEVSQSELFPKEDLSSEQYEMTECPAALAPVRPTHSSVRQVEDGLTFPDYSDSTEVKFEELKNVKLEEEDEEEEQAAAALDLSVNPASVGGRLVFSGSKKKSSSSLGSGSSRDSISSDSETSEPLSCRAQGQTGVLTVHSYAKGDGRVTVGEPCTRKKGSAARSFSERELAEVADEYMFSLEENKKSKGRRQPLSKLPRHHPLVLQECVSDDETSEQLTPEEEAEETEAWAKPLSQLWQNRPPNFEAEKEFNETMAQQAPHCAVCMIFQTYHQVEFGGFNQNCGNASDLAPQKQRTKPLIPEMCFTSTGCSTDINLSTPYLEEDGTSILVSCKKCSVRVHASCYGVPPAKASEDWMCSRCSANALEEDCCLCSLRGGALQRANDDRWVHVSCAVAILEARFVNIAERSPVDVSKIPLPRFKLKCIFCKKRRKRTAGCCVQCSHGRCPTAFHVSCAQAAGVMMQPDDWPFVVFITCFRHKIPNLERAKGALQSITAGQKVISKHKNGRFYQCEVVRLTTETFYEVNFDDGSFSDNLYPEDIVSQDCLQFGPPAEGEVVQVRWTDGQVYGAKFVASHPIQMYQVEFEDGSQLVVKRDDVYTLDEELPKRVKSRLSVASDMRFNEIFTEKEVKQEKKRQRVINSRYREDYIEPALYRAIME
Sfp PPTase inh: blocks B. subtilis Sfp PPTase activity | Q9F4F7 | Biochemical Sfp PPTase activity, qHTS | Potency, µM, most hits filed as inhibitors | 3.5% of 310,000 active | AID 1490;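 also: the enzyme is Sfp with the accession as filed and its product quenches rhodamine fluorescence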
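With Hepes-Na pH 7.6 buffer containing 10 mM MgCl2, Sfp (15 nM) modified BHQ-2-YbbR (12.5 uM) using rhodamine-CoA (5 uM). Two reads 30 minutes apart at 525/598 nm yielded each well's rate.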
BAZ2B block: BAZ2B (human) inhibition; Q9UIF8; AlphaScreen BAZ2B-H3K14Ac peptide displacement; Potency, µM (highest dose often 114 µM), hits mostly inhibitors; 4.4% of 360,000 active; also: nearly all actives have a fitted effect of over 60% in size
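Inhibition is scored as reduced AlphaScreen emission. The BAZ2B/b-H3(5-23)K14Ac complex (50 nM each) in PBS pH 7.4, 0.01% Tween-20 meets compound (up to 110 uM) for 30 min at RT before bead addition.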
PLK1 PBD block: inhibitors of human PLK1 polo-box domain binding; P53350; Plk1 PBD binding of FITC phosphopeptide, fluorescence polarization; Potency, µM, usual class: inhibitors; 2.8% of 360,000 active; AID 720504; also: series mostly up to about 57 µM; nearly all actives have a fitted effect of over 65% in size
G9a block: blocks human histone lysine methyltransferase G9a; G9a H3K9 monomethylation, AlphaScreen, 2 h; Potency, µM (top dose mostly 102 µM), hits mostly inhibitors; 8.8% of 350,000 active; also: nearly all actives have a fitted effect of over 75% in size
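Methyltransferase reactions run at room temperature for 2 h (20 nM enzyme, 500 nM biotin-H3K9 peptide, 20 uM SAM) after a 15 min compound preincubation; product detected by AlphaScreen beads and anti-H3K9me1 antibody.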
Large screens that a line does not name were inactive. Calls follow the shape of the dose curve; as a rule, active = well fitted curve in the direction sought with a large enough effect; inconclusive = small, poorly fitted or top-dose-only effect, or another doubt; inactive = no such curve, though single readings can be large; an effect the other way counts as inactive or inconclusive.

Cc1cc(=O)oc2c(O)c(O)ccc12	JMJD2A Tudor 10µM, Sfp PPTase inh 44.7µM, PLK1 PBD block inconclusive (no result: BAZ2B block, G9a block)
CCCCCCCC(=O)NNC(=O)Cc1ccccc1	none
NNc1nc2c(Cl)ccc(Cl)c2s1	JMJD2A Tudor 45µM, BAZ2B block 50µM, G9a block inconclusive
OCCN(CCO)Cc1ccc(Br)cc1	JMJD2A Tudor 20µM, BAZ2B block 50µM, G9a block 20µM
O=[N+]([O-])c1ccccc1/C=N\N1CCN(Cc2ccccc2Cl)CC1	HP1b chromo inh inconclusive, JMJD2A Tudor 35.5µM, BAZ2B block 28.2µM (no result: G9a block)
CCOC(=O)c1c(NC(=O)COC)sc2c1CCCC2	none
O=C(NCc1ccc2c(c1)OCO2)c1ccc2c(c1)OCO2	none
O=C(N/N=C/C=C/c1ccco1)c1cccnc1	Sfp PPTase inh 35µM, G9a block 8.9µM
O=C(NCCN1CCc2ccccc2C1)C1CCN(S(=O)(=O)N2CCC3(CC2)OCCO3)CC1	BAZ2B block inconclusive
O=C(Cc1ccccn1)Nc1ccccc1	BAZ2B block inconclusive, G9a block 40µM
CC1Oc2ccccc2OC1(O)c1ccccn1 (stereo not given)	JMJD2A Tudor 50µM, G9a block 20µM
COc1ccc(NC(=O)C2CCN(S(C)(=O)=O)CC2)c(OC)c1	G9a block 89µM
COc1ccccc1NS(=O)(=O)c1cc(NC(=O)c2cccc(S(=O)(=O)N(C)C)c2)ccc1N1CCOCC1	G9a block 17.8µM (no result: Sfp PPTase inh)
CC(C)CN(C(=O)COC(=O)C(C)N1C(=O)c2ccccc2C1=O)c1c(N)n(Cc2ccccc2)c(=O)[nH]c1=O (stereo not given)	G9a block 35µM (no result: Sfp PPTase inh)
CNS(=O)(=O)c1cn(CC(=O)Nc2cccc(C(F)(F)F)c2)cc1S(=O)(=O)NC	none (no result: Sfp PPTase inh, PLK1 PBD block)
Cc1ccc(C(C)CCN2CCC(n3nccc3NC(=O)c3ccccc3)CC2)o1 (stereo not given)	G9a block 28µM
COc1cc(/C=C/C(=O)OCC(=O)Nc2oc(C)c3c(C)n[nH]c(=O)c23)ccc1OC(F)F	G9a block 14µM (no result: Sfp PPTase inh)
Cc1cc(F)ccc1NC(=O)c1c(C)oc2c1C1=NCCN1C=N2	none (no result: Sfp PPTase inh, PLK1 PBD block)
CN(C)CCCNCCCNC(=O)/C(=N\O)c1ccccc1	JMJD2A Tudor inconclusive, G9a block 50µM
CC1(C)O[C@@H](CC(=O)O)[C@]23CO[C@H](C(=O)[C@]4(C)C2CC[C@@]2(C)[C@H](c5ccoc5)OC(=O)C5O[C@]524)[C@@H]13 (stereo not given in full)	none (no result: Sfp PPTase inh, BAZ2B block, G9a block)
COc1ccc(C)cc1S(=O)(=O)NCc1ccccn1	none (no result: HP1b chromo inh, JMJD2A Tudor, Sfp PPTase inh, BAZ2B block, G9a block)
O=C(CCN1C(=O)C2CC=CCC2C1=O)Nc1nccs1 (stereo not given)	G9a block inconclusive
CCOC(=O)C1=C(C)NC(C)=C(C(=O)OCC)C1c1c(F)c(F)c(F)c(F)c1F	none (no result: HP1b chromo inh, JMJD2A Tudor, Sfp PPTase inh, BAZ2B block, PLK1 PBD block)
O=C(O)Cc1sc(NCCc2ccccc2)nc1-c1ccc(F)cc1	G9a block inconclusive
Cc1cc(N(CCO)Cc2ccccc2)n2nc(-c3ccc(C(C)(C)C)cc3)nc2n1	none (no result: Sfp PPTase inh, PLK1 PBD block)
COc1ccc(O)c(C(=O)c2cc(C(=O)NCCc3ccccc3)c(=O)n(CCc3ccccc3)c2)c1	HP1b chromo inh inconclusive, JMJD2A Tudor inconclusive, BAZ2B block inconclusive, G9a block 8.9µM
CC(=O)Nc1ccc(CC(=O)Nc2ccc3c(c2)OC2(CCCC2)O3)cc1	none (no result: HP1b chromo inh, JMJD2A Tudor, Sfp PPTase inh, BAZ2B block, G9a block)
O=S(=O)(NCc1nc2cccnc2n1Cc1ccccc1)c1ccc2c(c1)CCCC2	none (no result: Sfp PPTase inh, PLK1 PBD block)
CC(C)(C)c1ccc(OCCn2ccccc2=O)cc1	JMJD2A Tudor 3.5µM
NCCCCCCNc1nc2c(N)ncnc2n1[C@@H]1O[C@@H]2COP(=O)(O)O[C@H]2[C@H]1O	none (no result: HP1b chromo inh, JMJD2A Tudor, BAZ2B block, PLK1 PBD block, G9a block)
CC(C)c1ccc(OCCCN2CCCC2)cc1	JMJD2A Tudor 56µM, BAZ2B block 56µM
Cc1cccc(NC(=O)CNC(=O)Cc2ccc3c(c2)OCCO3)c1C	none (no result: Sfp PPTase inh)
COc1ccc(N2CCN(c3cc(C)c4ccccc4n3)CC2)cc1	HP1b chromo inh inconclusive, JMJD2A Tudor inconclusive, BAZ2B block inconclusive, G9a block 10µM
O=C(CSc1ccc([N+](=O)[O-])cc1)OCC(=O)N1CCCC1=O	none (no result: Sfp PPTase inh)
COc1ccc(-c2nc3scc(CCNC(=O)c4cc(OC)cc(OC)c4)n3n2)cc1	none (no result: Sfp PPTase inh, PLK1 PBD block)
CC(O)/C=C/c1cccc[n+]1C (stereo not given)	JMJD2A Tudor 40µM, G9a block 10µM
COc1ccc2c(CNCCc3cccs3)c(C(=O)O)n(Cc3ccccc3)c2c1	none (no result: Sfp PPTase inh, PLK1 PBD block)
CCOC(=O)N1CCN(c2ccc(F)cc2[N+](=O)[O-])CC1	none
CSc1ccc(/C=N\Nc2nncn2N)cc1	Sfp PPTase inh 79µM, G9a block inconclusive
Cc1c(O)ccc2cc(S(=O)(=O)c3ccccc3)c(=O)oc12	none
CC(=O)/C(=N\Nc1ccccc1Cl)Sc1nnc(-c2ccccc2)n1-c1ccccc1	G9a block 8.9µM
